# Entries with a potency or affinity are not part of this list.
# Columns and labels:
# Staphylococcus aureus = settings: Concentration 32 ug.mL-1;; ASSAY_TEST Inhibition of Bacterial Growth; detection method Absorption (OD600); MEDIA CAMHB; plate type 384well; NBS; CORNING #3640; time 18 hr
# Escherichia coli = settings: Concentration 32 ug.mL-1;; ASSAY_TEST Inhibition of Bacterial Growth; detection method Absorption (OD600); MEDIA CAMHB; plate type 384well; NBS; CORNING #3640; time 18 hr
compound,measurement,setting,value
COc1ccc(-c2cc3c4nn(CC(=O)N5CCCc6ccccc65)c(=O)n4ccn3n2)cc1,Inhibition,Staphylococcus aureus,6.07%
same,Inhibition,Escherichia coli,1.46%
COc1ccc(CN(c2cc(C)cc(C)c2)S(=O)(=O)c2cccn3c(C)nnc23)cc1,Inhibition,Staphylococcus aureus,-21.45%
same,Inhibition,Escherichia coli,-2.42%
Cc1ccc(NC(=O)Cn2nc3c4cc(-c5ccc(C)c(C)c5)nn4ccn3c2=O)cc1C,Inhibition,Staphylococcus aureus,0.99%
same,Inhibition,Escherichia coli,-7.36%
Cc1ccc(-c2cc3c4nn(CC(=O)Nc5cc(F)ccc5C)c(=O)n4ccn3n2)cc1C,Inhibition,Staphylococcus aureus,8.9%
same,Inhibition,Escherichia coli,-4.51%
Cc1ccc(Sc2nccn3c(=O)n(CC(=O)Nc4ccc(Br)cc4)nc23)c(C)c1,Inhibition,Staphylococcus aureus,-1.98%
same,Inhibition,Escherichia coli,-4.39%
O=c1c2nn(Cc3cccc([N+](=O)[O-])c3)c(=O)n2ccn1-c1ccccc1,Inhibition,Staphylococcus aureus,-0.55%
same,Inhibition,Escherichia coli,-2.06%
COc1ccc(NC(=O)Cn2nc3c4cc(-c5ccc(C)cc5)nn4ccn3c2=O)cc1,Inhibition,Staphylococcus aureus,-5.75%
same,Inhibition,Escherichia coli,-1.43%
CN(C)C(=O)CSc1nnc2c(=O)n(-c3ccc(F)cc3)ccn12,Inhibition,Staphylococcus aureus,8.32%
same,Inhibition,Escherichia coli,0.14%
O=C(Cn1nc2ccc(Sc3cccc(F)c3)nn2c1=O)NCc1ccc(Cl)cc1,Inhibition,Staphylococcus aureus,1.01%
same,Inhibition,Escherichia coli,1.23%
Cc1ccc(Oc2nccn3c(=O)n(CC(=O)Nc4ccc5c(c4)OCO5)nc23)cc1,Inhibition,Staphylococcus aureus,6.26%
same,Inhibition,Escherichia coli,-6.61%
CCc1nnc2c(=O)n(CC(=O)Nc3cc(Cl)ccc3Cl)c3ccccc3n12,Inhibition,Staphylococcus aureus,1.29%
same,Inhibition,Escherichia coli,-5.86%
Cc1nnc2c(SCC(=O)Nc3cccc(Br)c3)nc3ccccc3n12,Inhibition,Staphylococcus aureus,-13.66%
same,Inhibition,Escherichia coli,-1.77%
Cc1ccc(Sc2nccn3c(=O)n(CC(=O)N4CCN(c5ccccc5)CC4)nc23)c(C)c1,Inhibition,Staphylococcus aureus,-10.57%
same,Inhibition,Escherichia coli,-12.78%
Cc1nnc2c(S(=O)(=O)N(Cc3ccccc3F)c3ccc(C(C)C)cc3)cccn12,Inhibition,Staphylococcus aureus,11.33%
same,Inhibition,Escherichia coli,-2.7%
COc1cccc(Oc2nccn3c(=O)n(CC(=O)Nc4ccc5c(c4)OCCO5)nc23)c1,Inhibition,Staphylococcus aureus,9.52%
same,Inhibition,Escherichia coli,-8.9%
O=C(CSc1nc2ccccc2n2cnnc12)N1CCN(c2ccc(F)cc2)CC1,Inhibition,Staphylococcus aureus,13.82%
same,Inhibition,Escherichia coli,1.79%
Cc1cc2nn(CC(=O)Nc3ccc(F)cc3F)c(=O)n2c(Nc2ccc(F)c(C)c2)n1,Inhibition,Staphylococcus aureus,5.82%
same,Inhibition,Escherichia coli,-5.59%
CCOc1ccc(-n2ccn3c(=O)n(CC(=O)Nc4ccc(Br)cc4)nc3c2=O)cc1,Inhibition,Staphylococcus aureus,-12.91%
same,Inhibition,Escherichia coli,-1.87%
O=c1n(Cc2nc(-c3ccc(F)cc3)no2)nc2ccc(-c3ccccc3)nn12,Inhibition,Staphylococcus aureus,3.21%
same,Inhibition,Escherichia coli,-3.67%
N#Cc1ccccc1NC(=O)Cn1nc2c(Oc3ccccc3)nccn2c1=O,Inhibition,Staphylococcus aureus,8.21%
same,Inhibition,Escherichia coli,1.56%
Cc1ccc(NC(=O)CSc2nc3ccccc3n3c(C)nnc23)c(Br)c1,Inhibition,Staphylococcus aureus,15.19%
same,Inhibition,Escherichia coli,-2.51%
Cc1cc(Br)ccc1NC(=O)Cn1nc2c(Sc3ccccc3)nccn2c1=O,Inhibition,Staphylococcus aureus,4.58%
same,Inhibition,Escherichia coli,-5.92%
O=C(Cn1nc2ccc(SCc3ccc(Cl)cc3)nn2c1=O)Nc1ccccc1C(F)(F)F,Inhibition,Staphylococcus aureus,4.98%
same,Inhibition,Escherichia coli,-5.74%
Cc1cc(Br)ccc1NC(=O)Cn1nc2c(SC3CCCCC3)nccn2c1=O,Inhibition,Staphylococcus aureus,6.25%
same,Inhibition,Escherichia coli,-6.44%
Cc1cc2nn(CC(=O)Nc3ccccc3)c(=O)n2c(Nc2ccc(C)c(F)c2)n1,Inhibition,Staphylococcus aureus,8.29%
same,Inhibition,Escherichia coli,-1.41%
O=C(Cn1nc2ccc(SCc3ccc(Cl)cc3)nn2c1=O)Nc1ccc2c(c1)CCC2,Inhibition,Staphylococcus aureus,2.54%
same,Inhibition,Escherichia coli,-5.73%
COc1ccc(Cl)cc1NC(=O)CSc1nnc2c(=O)n(-c3ccccc3)ccn12,Inhibition,Staphylococcus aureus,7.26%
same,Inhibition,Escherichia coli,-0.85%
COc1ccc(-c2cc3c4nn(CC(=O)Nc5cc(OC)cc(OC)c5)c(=O)n4ccn3n2)cc1,Inhibition,Staphylococcus aureus,-11.7%
same,Inhibition,Escherichia coli,-10.82%
Cc1ccc(-c2cc3c4nn(CC(=O)N5CCN(c6ccccc6F)CC5)c(=O)n4ccn3n2)cc1C,Inhibition,Staphylococcus aureus,8.03%
same,Inhibition,Escherichia coli,4.31%
Cc1cc(C)c(NC(=O)CSc2nnc3c4cc(-c5ccccc5)nn4ccn23)c(C)c1,Inhibition,Staphylococcus aureus,6.45%
same,Inhibition,Escherichia coli,-2.49%
COc1cccc(NC(=O)Cn2nc3c(=O)n(-c4ccc(Br)cc4)ccn3c2=O)c1,Inhibition,Staphylococcus aureus,-2.73%
same,Inhibition,Escherichia coli,-3.42%
CCCc1nnc2c(=O)n(CC(=O)Nc3cccc(Br)c3)c3ccccc3n12,Inhibition,Staphylococcus aureus,8.23%
same,Inhibition,Escherichia coli,-5.6%
CCOc1ccccc1NC(=O)Cn1nc2c(Sc3ccccc3)nccn2c1=O,Inhibition,Staphylococcus aureus,-2.46%
same,Inhibition,Escherichia coli,-5.85%
CC(C)CCn1c(=O)c2sccc2n2c(=O)n(CC(=O)N3CCC(Cc4ccccc4)CC3)nc12,Inhibition,Staphylococcus aureus,-19.02%
same,Inhibition,Escherichia coli,-15.19%
C=Cc1ccc(Cn2nc3c(=O)n(-c4ccc(C)c(C)c4)ccn3c2=O)cc1,Inhibition,Staphylococcus aureus,0.4%
same,Inhibition,Escherichia coli,3.59%
Cc1nnc2ccc(S(=O)(=O)N(Cc3ccccc3F)c3ccc(F)c(F)c3)cn12,Inhibition,Staphylococcus aureus,3.86%
same,Inhibition,Escherichia coli,-6.57%
COc1ccc(CCn2c(=O)c3sccc3n3c(=O)n(CC(=O)c4ccccc4)nc23)cc1OC,Inhibition,Staphylococcus aureus,14.35%
same,Inhibition,Escherichia coli,3.29%
CCc1nnc2c(S(=O)(=O)N(Cc3ccc(F)cc3)c3ccc(Cl)cc3)cccn12,Inhibition,Staphylococcus aureus,8.89%
same,Inhibition,Escherichia coli,-2.23%
COc1ccc(NC(=O)Cn2nc3c(Sc4ccccc4)nc4ccccc4n3c2=O)cc1Cl,Inhibition,Staphylococcus aureus,-0.59%
same,Inhibition,Escherichia coli,-7.36%
CCOC(=O)c1ccc(NC(=O)Cn2nc3c4cc(-c5ccc(C)cc5)nn4ccn3c2=O)cc1,Inhibition,Staphylococcus aureus,-5.61%
same,Inhibition,Escherichia coli,-8.93%
O=C(Cn1nc2c(N3CCOCC3)nccn2c1=O)NCc1ccc(C(F)(F)F)cc1,Inhibition,Staphylococcus aureus,3.92%
same,Inhibition,Escherichia coli,-9.55%
CCc1nnc2c(S(=O)(=O)N(Cc3cccc(F)c3)c3cccc(C)c3)cccn12,Inhibition,Staphylococcus aureus,12.77%
same,Inhibition,Escherichia coli,-0.95%
CC(=O)c1ccc(NC(=O)Cn2nc3c(Sc4ccc(C)cc4C)nccn3c2=O)cc1,Inhibition,Staphylococcus aureus,-12.01%
same,Inhibition,Escherichia coli,-21.11%
CC(C)c1ccc(N(Cc2cccc(Cl)c2)S(=O)(=O)c2cccn3cnnc23)cc1,Inhibition,Staphylococcus aureus,-3.13%
same,Inhibition,Escherichia coli,-8.14%
Cc1cc(C)cc(Nc2nc(C)cc3nn(CC(=O)NC4CCCC4)c(=O)n23)c1,Inhibition,Staphylococcus aureus,11.66%
same,Inhibition,Escherichia coli,0.01%
CC(C)Sc1ccc2nn(CC(=O)Nc3ccc(Br)cc3F)c(=O)n2n1,Inhibition,Staphylococcus aureus,-2.61%
same,Inhibition,Escherichia coli,3.45%
CCCCN(CC)c1ccc2nnc(CCc3nc(-c4ccc(Br)cc4)no3)n2n1,Inhibition,Staphylococcus aureus,6.29%
same,Inhibition,Escherichia coli,-0.23%
O=C(Cn1nc2c(N3CCOCC3)nccn2c1=O)NCc1ccccc1Cl,Inhibition,Staphylococcus aureus,17.61%
same,Inhibition,Escherichia coli,4.36%
Cc1ccc(-n2ccn3c(SCC(=O)Nc4ccc5c(c4)OCCO5)nnc3c2=O)cc1C,Inhibition,Staphylococcus aureus,6.11%
same,Inhibition,Escherichia coli,-5.98%
CCCn1c(=O)c2sccc2n2c(CCC(=O)NC(C)C34CC5CC(CC(C5)C3)C4)nnc12 (stereo not given),Inhibition,Staphylococcus aureus,-5.57%
same,Inhibition,Escherichia coli,-7.36%
CCOc1ccc(-c2nc(CSc3nc4ccccc4n4c(C(C)C)nnc34)c(C)o2)cc1,Inhibition,Staphylococcus aureus,-10.96%
same,Inhibition,Escherichia coli,-11.72%
COc1ccc(NC(=O)c2ccc3nn(CC(=O)Nc4ccc(C)c(F)c4)c(=O)n3c2)cc1,Inhibition,Staphylococcus aureus,8.14%
same,Inhibition,Escherichia coli,-7.69%
Cc1cccc(NC(=O)Cn2nc3c(Sc4ccccc4)nccn3c2=O)c1,Inhibition,Staphylococcus aureus,-16.15%
same,Inhibition,Escherichia coli,-1.95%
COc1ccc(C)cc1NC(=O)CSc1nc2ccccc2n2cnnc12,Inhibition,Staphylococcus aureus,16.59%
same,Inhibition,Escherichia coli,4.56%
COc1ccc(-c2cc3c4nnc(SCC(=O)NCc5ccc(Cl)cc5)n4ccn3n2)cc1,Inhibition,Staphylococcus aureus,-1.89%
same,Inhibition,Escherichia coli,-4.94%
CCc1ccc(N(Cc2cccc(OC)c2)S(=O)(=O)c2cccn3c(C)nnc23)cc1,Inhibition,Staphylococcus aureus,-1.7%
same,Inhibition,Escherichia coli,-9.35%
CCc1cccc(NC(=O)CSc2nnc3c(=O)n(-c4cccc(OC)c4)ccn23)c1,Inhibition,Staphylococcus aureus,9.81%
same,Inhibition,Escherichia coli,-1.21%
Cc1c(Cl)cccc1-n1ccn2c(SCC(=O)c3c[nH]c4ccccc34)nnc2c1=O,Inhibition,Staphylococcus aureus,-2.75%
same,Inhibition,Escherichia coli,-4.84%
COc1ccc(C(=O)CSc2nnc3c(=O)n(-c4cccc(OC)c4)ccn23)cc1,Inhibition,Staphylococcus aureus,14.49%
same,Inhibition,Escherichia coli,-2.33%
COc1cccc(-n2ccn3c(SC(C)C(=O)c4ccc(C)c(C)c4)nnc3c2=O)c1 (stereo not given),Inhibition,Staphylococcus aureus,13.98%
same,Inhibition,Escherichia coli,1.22%
COc1cc(OC)c(NC(=O)Cn2nc3c(Oc4cccc(C)c4C)nccn3c2=O)cc1Cl,Inhibition,Staphylococcus aureus,1.15%
same,Inhibition,Escherichia coli,-3.57%
Cc1cccc(C)c1NC(=O)CSc1nnc2ccc(C(=O)Nc3cccc(F)c3)cn12,Inhibition,Staphylococcus aureus,12.1%
same,Inhibition,Escherichia coli,2.91%
CC(C)c1ccc(NC(=O)Cn2nc3c(N4CCCCC4)nccn3c2=O)cc1,Inhibition,Staphylococcus aureus,-8.03%
same,Inhibition,Escherichia coli,-4.05%
COc1ccc(N(Cc2ccc(Cl)cc2)S(=O)(=O)c2ccc3nncn3c2)cc1,Inhibition,Staphylococcus aureus,-6.81%
same,Inhibition,Escherichia coli,-4.15%
Cc1nnc2c(S(=O)(=O)N(Cc3cccc(Cl)c3)c3ccc(F)c(F)c3)cccn12,Inhibition,Staphylococcus aureus,3.24%
same,Inhibition,Escherichia coli,-3.66%
Cc1ccc(-n2ccn3c(=O)n(Cc4c(F)cccc4Cl)nc3c2=O)cc1C,Inhibition,Staphylococcus aureus,10.39%
same,Inhibition,Escherichia coli,-0.86%
O=C(Cn1nc2c3cc(-c4ccc(F)cc4)nn3ccn2c1=O)N1CCN(c2ccccc2F)CC1,Inhibition,Staphylococcus aureus,-6.33%
same,Inhibition,Escherichia coli,3.42%
CC(C)(C)Sc1ccc2nn(CC(=O)Nc3ccccc3Cl)c(=O)n2n1,Inhibition,Staphylococcus aureus,7.11%
same,Inhibition,Escherichia coli,-2.79%
COc1ccc(CNC(=O)Cn2nc3c(Oc4cccc(C)c4C)nccn3c2=O)cc1,Inhibition,Staphylococcus aureus,-12.87%
same,Inhibition,Escherichia coli,0.86%
Cc1ccc(-c2ccc3nn(CC(=O)N4CCN(c5ccccc5)CC4)c(=O)n3n2)cc1C,Inhibition,Staphylococcus aureus,8.01%
same,Inhibition,Escherichia coli,2.66%

# From ChEMBL document CHEMBL4513146, “CO-ADD screening of Karazin Kharkiv National University (Ukraine) compounds”
